Measurements: the supplement of paper PMC6555819

How the values were obtained:
Assay in all cases: PBM binding z-score (relative to random genomic background probes); higher = stronger binding; sequences stand for … in GC…GCGATTGACAGCGTAGAATGAAGG
[1] = tested on: RARb homodimer (NR concentration 270 nM)
Summary of the method: (§1)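 Antibodies against each partner of ligand-free nuclear receptor dimers (one per run) detected binding on custom Agilent 4×180K protein-binding microarrays after 1 h incubation. The double-stranded probes had 34-nt variable regions carrying direct-repeat seeds, single-nucleotide variants, half-site ablations and random human genomic background sequences. Binding z-scores, from regression-normalized fluorescence, use the random background probes as reference.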

[2] = tested on: RARg:RXRa (NR concentration 270 nM, RXRa partner concentration 90 nM)
Summary of the method: as §1

[3] = tested on: RARg homodimer (NR concentration 270 nM)
Summary of the method: as §1

[4] = tested on: RXRa DBDmut IVT, anti-RXR (DBD mutation: RXRa K156A/R161A, NR concentration 90 nM)
Summary of the method: as §1

[5] = tested on: RXRa homodimer (NR concentration 180 nM)
Summary of the method: as §1

[6] = tested on: THRa:RXRa (NR concentration 90 nM, RXRa partner concentration 90 nM)
Summary of the method: as §1

[7] = tested on: THRa homodimer (NR concentration 90 nM)
Summary of the method: as §1

[8] = tested on: VDR homodimer (NR concentration 270 nM)
Summary of the method: as §1

Sequence	PBM binding z-score [1]	PBM binding z-score [2]	PBM binding z-score [3]	PBM binding z-score [4]	PBM binding z-score [5]	PBM binding z-score [6]	PBM binding z-score [7]	PBM binding z-score [8]
ATCTCTAGGTAAAAGTTCTGTGAATCCCGAGGAT	-0.265	0.293	0.308	-0.0693	0.153	0.234	0.364	0.467
CAAACTAGGTCACCGGAAGGTCAGAGTCCGCATG	5.45	7.9	7.02	1.63	5.06	4.19	2.73	2.14
CATACAGGGTCAGCTAGGCCATAGTAGGGACGGC	3.28	4.35	4.7	1.7	4.53	3.22	0.737	1.1
ACTATTAGTTGAGACGAGAGCAACCGATAGGTTG	-0.441	0.044	0.359	-0.00279	0.11	-0.0893	-0.555	-0.215
TCGAGTAGGTTAGTCGGTGCATTCAGCCAACATA	-0.0982	-0.434	-0.407	0.415	-0.152	-0.374	-0.377	0.902
TCATCTAGGTAATACAGGTGAAAGTCGGCATCTA	0.692	0.578	0.298	1.24	0.959	1.07	0.275	0.373
CGTCCAAGGTCAGCAGGTCAGTCAAAGCGACGTG	5	6.35	7.05	2.69	4.85	3.74	2.35	2.03
ATCTCTAGGGAAAGTTCAGTGAAAGATCGATAGA	2.2	2.01	2.11	1.12	1.21	0.605	0.0589	1.68
GCGAGTGGGGCAAAGCAGGTTACCATAAGGTTGG	1.29	0.324	0.332	-0.292	0.339	2.93	0.0981	-0.134
ACTAGCAGGCCAAGGTTCACTCAAGATTAGTCCG	1.66	1.53	1.15	1.75	1.58	1.31	0.0178	3.42
TCATCTAGGTAAACAGGTGAAAGTCCGTAAGTTA	0.582	0.394	0.147	1.26	0.645	0.888	0.459	0.0533
GGAACGAGGGCAGGTTGATAGCAGAGTTTGATGG	1.3	0.763	1.26	0.971	0.496	0.552	0.392	1.16
ACTCGGAGGACACAGGTCAGAGCTACGCCAGTGA	2.78	2.68	3.12	0.823	2.09	2.57	0.77	0.0264
CCAGACAGGTGAGAAGGTAACTCTGCCTCGATTA	0.53	0.418	0.366	0.11	0.281	0.348	0.0664	-0.0879
CAGCCTAGGTCAGGGCTAGTATAGGAGGAACGTT	2.38	2.93	3.76	-0.422	1.49	1.82	0.321	-0.179
GCTAGCAGGCCATTTGGGTCCCTCAATGACGGGC	-0.901	-0.417	-0.379	-0.721	-0.4	0.249	-1.01	-0.499
TAGCCTAGGGCAGATCGGGCCAGTATACGCTATA	-0.161	0.171	0.578	-1.17	-0.16	2.16	-1.07	-0.532
GGAACGAGGGCATTCGGGTTGATAGCATGGCGAT	0.654	1.05	1.55	3.18	0.826	2.68	0.0871	4.11
TCGAGTAGGTTAGTCAGGGCATTCAGCCAACATA	0.896	-0.14	0.189	0.358	-0.156	1.1	0.314	0.685

Sequence	PBM binding z-score [1]	PBM binding z-score [2]	PBM binding z-score [3]	PBM binding z-score [4]	PBM binding z-score [5]	PBM binding z-score [6]	PBM binding z-score [7]	PBM binding z-score [8]
TGAATGAGGTTATAAGAGCAGGGAACGTTGCAAA	0.269	1.47	0.87	0.547	1.87	1.66	0.0456	0.451
GAAACGAGGGCAAAGTTGATAGCATCTGTCGACG	1.33	2.11	1.58	2.66	2.3	1.57	-0.284	1.13
CCTAGCAGGCCAATCTGGGTCACGCAAGGCTTGA	2.43	1.86	1.9	-0.504	1.69	3.99	0.767	-0.0889
TCGAGTAGGTTAGGGGCATCCAGAATGGCGTCGA	1.01	0.269	0.268	0.271	0.71	1.05	0.256	0.462
CCTGCTAGGTGATGGTCAGCTAATCTACAGTATG	-0.121	-0.189	0.108	-0.024	-0.424	-0.498	-0.545	-0.612
TCGAATAGGTTAGGGGCATTCAGAATGGCGTCGA	1.08	0.753	0.9	1.19	1.15	0.948	0.436	0.995
TCATATAGGTAAATGCTAGGAGAAAGTCCGATCT	-0.501	0.278	0.46	1.67	0.597	-0.0458	-0.197	-0.0177
TCATATAGGTAAATGCTAGGCGAAAGTCCGATCT	-0.15	0.217	0.256	1.43	0.556	0.231	0.0597	0.181
ATATGTAGGTTACATCCGCGTCATTCAGGCTATG	0.571	0.929	1.09	0.366	0.901	0.526	0.124	0.163
AGAATGAGGTTATTAAGATCAAGGAATTGCGGTC	0.762	1.21	0.86	2.05	1.86	2.13	0.766	1.61
TTACCAAGGTAAGCTGAGGTCGTTGATCCAACTC	0.571	0.164	-0.00347	0.278	0.962	4.33	1.61	1.65
ATATGTAGGTTATCGAGTCATTCAGTTTGCGCAT	0.699	0.829	0.699	0.829	0.932	0.512	0.232	0.932
CCTAACGGGTCACGAGGTTATAGCACGACGAGCG	3.65	5.84	4.93	1.5	6.09	3.44	0.791	1.91
CGTCACAGTTCAAGGTAACGTAACAGAAAGCAGC	1.63	2.45	2.53	2.69	2.14	2.24	1.24	1.53
CAAACTAGGTCACGAAAGGTAAAAGTCGAATGAC	3.34	5.16	5.56	2.02	4.2	4.18	1.49	0.85
TCATATAGGTAAATGCCAGGTGAAAGTCCGATCT	0.815	0.611	0.433	1.64	0.912	2.02	1.33	0.435
AGAACGAGGGCAATGAGTTGATCGCACGGGTGGC	0.965	0.967	1.42	2.25	0.774	1.14	-0.233	3.08
ACTATTAGTTGAGACGAGGGCAACTGATAGGTTG	1.19	0.865	0.97	0.568	0.797	2.41	0.298	0.702
TCTGCTAGGTCATTTGGTCAGCTAACGAGCTGCC	2.97	3.84	4.17	2.58	2.34	2.42	0.658	1.49

Sequence	PBM binding z-score [1]	PBM binding z-score [2]	PBM binding z-score [3]	PBM binding z-score [4]	PBM binding z-score [5]	PBM binding z-score [6]	PBM binding z-score [7]	PBM binding z-score [8]
CCTACTGGGCCATTCAAAGGTCATTGATCATATG	4.5	4.85	3.67	0.609	4.61	3.25	0.994	2.4
CGAACTAGGTCATTGACAGGACCGTGAATAGTAA	2.09	3.59	3.95	2.37	2.17	2.32	0.476	1.15
ACTTACGGGTCAGCGAGGTTATAGCACGCGTATA	3.53	4.79	4.61	1.45	4.69	3.83	1.06	2.44
TCGAGTAGGTTAGTCGGGGAATTCAGCCAACATA	0.122	-0.408	-0.41	0.0963	-0.255	0.163	-0.3	-0.495
CGTCCAAGGTCAAGGCTAGGTCAGTGAAAGCATT	4.89	7.82	7.4	3.43	6.77	4.49	3.29	2.58
TCTTGTAGGTCAGCAGGTTAAGAAAGCTGGCCAA	3.05	4.48	4.43	0.785	3.23	1.97	-0.325	0.0594
TCTAGTTGGTCCAAGGTCACACACTCGAAATGCG	4.11	4.07	3.8	2.01	4.39	4.31	4.14	3.22
AAAGACAGGTGAGTGAAGGTAACTCAGCTGGACG	0.159	0.293	0.488	-0.545	0.374	1.86	-0.204	-0.128
TCATATAGATAAACAGGTGAAAGTCCGTAAGTTA	0.615	0.467	0.388	1.94	1.33	0.561	0.191	0.676
ATCTCTAGGTTAGACTCAGTTCAGTGAAGAACGC	1.37	1.4	1.14	1	0.687	1.52	1.21	2.48
ATCTCTAGGTAACAAGTTCCGTGAAAGAGAGGAC	0.549	0.357	0.586	-0.202	0.164	0.983	0.899	0.475
CCTAGGAGGACAGAAGGTCAGAGCTGTCCGCTTT	3.34	3.28	2.78	0.179	1.84	2.25	-0.21	-0.00238
CCTGCTAGGTCATGGTCGGCTAATCTACAGTATG	2.46	3.92	4.63	1.75	2.82	3.01	1.29	0.379
TAGCCTAGGTCATTCAGGGGCCAGTGTAGAAAGC	3.6	6.11	4.75	1.83	3.15	3.58	0.809	1.58
ATATGTAGGTTAGATCCGGGTCATTCAGGCTATG	2.63	3.21	1.63	0.691	2.65	3.63	2.08	1.71
GCTGCTAGGTCAGGTTGGTCAGTTAACGGGTACG	2.75	2.59	3.38	0.795	1.02	2.03	1.2	0.71
ATCTCTAGGTAAAGTTCAGTAAAAGATCGATAGA	2.39	2.22	2.74	1.27	1.18	1.23	0.183	2.13
GGACCGAGGGCAAGTTGATAGCAGAGTTTGATGG	1.43	1.78	2.07	2.06	0.783	0.968	-0.0674	1.67
ACTATTAGTTGACTTAGGGCGACCGATACGACGC	0.553	0.564	0.841	1.02	0.421	1.12	0.262	0.166
